Test results: PubChem BioAssay

Test system: XIP peptide (Xip251-270) binding
Experiment: XIP fragment 251-270 binding compounds – biochemical, small-molecule microarray, fluorescence 635/667 nm, 0.1 µg/mL protein, primary screen (AID 1182)
Settings: fluorescent protein binding, 635 nm, higher = more signal, called active from +8 up or from −8 down

Composite z-score, inactive:
CCCCC(=C=CC[C@@H](O)c1ccccc1OCCO)C[C@@H](O)c1ccccn1 0.161, [N-]=[N+]=Nc1ccccc1C[C@]1(C(=O)N2CCCCC2)N=C(c2ccc(OCCCO)cc2)O[C@H]1c1ccccc1 1.48, C=C1C(=O)C=C2CN(C(=O)c3ccccc3)[C@@](Cc3ccc(F)cc3)(C(=O)OC)[C@@H]12 0.741, COC(=O)C(CC#Cc1ccc2c(c1)[C@]1(C(=O)N2)[C@H](c2ccc(OCCO)cc2)N2[C@H](c3ccccc3)[C@H](c3ccccc3)OC(=O)[C@H]2[C@@H]1C(N)=O)C(=O)OC 0.372, C=CCNC(=O)[C@H]1[C@@H]2C(=O)O[C@@H](c3ccccc3)[C@@H](c3ccccc3)N2[C@@H](c2ccc(O)cc2)[C@]12C(=O)N(C(=O)OCCOC)c1ccc(C#Cc3ccc(OC)cc3)cc12 -0.184, C=C(C)C1CN([C@H](CO)c2ccccc2)C(=O)/C1=C\c1ccccc1 (some centres not stated) -0.598, COC(=O)C(CC#Cc1ccc2c(c1)[C@]1(C(=O)N2)[C@H](C(N)=O)[C@H]2C(=O)O[C@H](c3ccccc3)[C@H](c3ccccc3)N2[C@@H]1c1ccccc1OCCO)C(=O)OC 0.898, C=CC[C@H](OC(=O)Nc1ccc(SC)cc1)c1ccc(O)c(F)c1 1.07, CN1C2C=C(c3ccc(CO)cc3)C(C3C(=O)N(C(N)=O)C(=O)C32)C1C1CC1 (configuration not stated) -0.313, CCCCN1CC=CC23O[C@@H]4/C=C\CCCOC(=O)C4[C@H]2C(=O)N(CCCCCCO)[C@@H]3C1=O (some centres not stated) 0.723, CN(C)C(=O)[C@]1(CCS(=O)(=O)c2ccccc2)N=C(c2ccc(OCCCO)cc2)O[C@@H]1c1ccccc1CN=[N+]=[N-] 0.556, CC(C)(C)OC(=O)CC[C@@]1(C(=O)N2CCOCC2)N=C(c2ccc(OCCCO)cc2)O[C@@H]1c1ccccc1CN=[N+]=[N-] 3.3, COc1ccc(CCNC(=O)[C@@H]2c3ccccc3C(=O)N(C(C)C)[C@H]2c2ccc(CO)cc2)cc1 -0.343, COC(=O)C(CC#Cc1ccc2c(c1)[C@]1(C(=O)N2)[C@H](C(=O)N2CCCCCCC2)[C@H]2C(=O)O[C@H](c3ccccc3)[C@H](c3ccccc3)N2[C@@H]1c1ccc(OCCO)cc1)C(=O)OC 6.2, O=C1N(Cc2ccccc2)Cc2ccccc2C[C@@]12COC(c1ccc(OCCCO)cc1)=N2 0.704, COc1cccc(C)c1NC(=O)O[C@H]1[C@H](OC(=O)Nc2ccccc2)[C@@H](OC(=O)Nc2ccccc2)[C@@H](OC)O[C@@H]1CO 1.3, COc1ccc(NN2C(C(O)c3ccc(F)cc3)C=CC3C(=O)N(C4CCCCC4)C(=O)C32)cc1 (configuration not stated) 0.331, COCCOC(=O)N1C(=O)[C@@]2(c3cc(C#CCCO)ccc31)[C@H](c1ccc(O)cc1)N1[C@H](c3ccccc3)[C@H](c3ccccc3)OC(=O)[C@H]1[C@@H]2C(=O)NC[C@H](O)c1ccccc1 0.395, CC(C)N1CC=CC23O[C@@H]4/C=C\CCCOC(=O)C4[C@H]2C(=O)N(C(C)CO)[C@@H]3C1=O (some centres not stated) -0.0835, O=C/C=C/c1ccc(-c2ccccc2)cc1 -1.46, C=CCC(OC(C)=O)[C@@H]1[C@@H](N(Cc2ccc(-c3ccccc3)cc2)C(=O)Cc2ccc(OC)cc2)c2cc(OCCCO)ccc2N1C(=O)Cc1ccc(OC)cc1 (some centres not stated) 0.497, COc1ccc([Si](C)(C)[C@@H]2[C@@H](CC(=O)N(CCO)Cc3ccccc3)O[C@]3(C(=O)N(Cc4cccc(I)c4)c4ccccc43)[C@H]2C)cc1 0.479, CCCCCN1CC=CC23O[C@@H]4/C=C\CCCOC(=O)C4[C@H]2C(=O)N(CCO)[C@@H]3C1=O (some centres not stated) -0.0751, COc1ccc([Si](C)(C)[C@H]2[C@H](CC(=O)N3CCC[C@H]3CO)O[C@@]3(C(=O)N(C)c4c(Br)cc(C)cc43)[C@@H]2C)cc1 1.14, Cc1ccc(S[C@]2(C(=O)NC(C)C)CC(=O)N(Cc3ccccc3)[C@@H]2c2ccc(CO)cc2)cc1 1.13, O=C1C2C=CC(C(O)C3CCCCC3)N(Nc3ccccc3F)C2C(=O)N1c1ccccc1 (configuration not stated) 0.352, CO[C@H]1O[C@H](CO)[C@@H](OC(=O)CCc2ccccc2)[C@@H]2OC(=O)[C@@H](Cc3ccc4ccccc4c3)C/C=C/C[C@H](Cc3ccc4ccccc4c3)C(=O)O[C@@H]12 0.204
